The record followed here is ChEMBL document CHEMBL4513216, “Probing the Open Global Health Chemical Diversity Library for Multistage-Active Starting Points for Next-Generation Antimalarials” (ACS Infect Dis, 2020).

Molecules are shown by their SMILES. Among all 69,000 compounds or so, about 8,600 (12%) showed an effect of 50% or more. What follows is part of a selection rich in strong results, with near analogues and random picks from the rest.

The assay concerns Plasmodium berghei. Kind of assay: Screen against P. berghei liver stage (PbLuc), transformed with Luciferase, at 10uM. The settings on record: tested at 10 uM. Format: functional, HepG2.
In the case of `Brc1cc2c(cc1CN1CCC(N3CCCCC3)CC1)OCCO2`, the INHIBITION turned out to be 77.9%.
The figure for `CN1CCOC(CNCc2ccccc2OCc2ccccn2)C1` (centres undefined) is -10.193%; for `COCCc1noc(CN2CCCCC2Cn2cccn2)n1` (centres undefined) it is -2.33%; for `CN(CCC#N)C(=O)CCOc1cccc(F)c1` it is -13.4%.
The figure for `CC(=O)NCC1CCC2(CCN(c3ncc(C)cn3)CC2)O1` (centres undefined) is -4.21%.
The same measure for `CC(NC(N)=O)C(=O)NCc1ccc(Br)c(F)c1` (centres undefined): -31.1%.
As for `CSC(C)C(=O)Nc1ccnn1-c1ccccc1C` (centres undefined), the INHIBITION is -2.61%.
The figure for `CCNc1ncc(C(=O)Nc2nnc(N3CCCCC3)[nH]2)s1` is 51.1%; for `CCCc1cncnc1N1CCCC2(CCC(=O)N(C3CCCC3)C2)C1` (centres undefined) it is 32.4%; for `Cc1cc(F)c2c(c1)CCCN2Cc1cc(=O)n(C)c(=O)n1C` it is -14.2%.
The same measure for `CS(=O)(=O)N1CCCC(Cc2cnc(Br)cn2)C1` (centres undefined): 26.7%.
The figure for `NC(=O)C1CCN(C(=O)c2cc(S(=O)(=O)N3CCCC3)cs2)CC1` is 56.3%.
Consider `COc1ccc(C(=O)N2CCCC(n3cncn3)C2)nn1` (centres undefined), for which the INHIBITION turned out to be 8.64%.
The figure for `O=S(=O)(NCC1OCCc2cn(CC3CCOCC3)nc21)C1CC1` (centres undefined) is 29.8%; for `c1coc(CN2CC[C@@H]3O[C@@H](COCc4ccncc4)CC[C@@H]32)c1` it is 0.164%; for `c1cc(CNCc2cccc3c2OCCO3)cc(Cn2cncn2)c1` it is -8.41%.
The same measure for `Cc1ccc2c(c1)c(Sc1ccccc1)c(CC(=O)O)n2C`: 12.8%; for `Cc1nc2c(c(NCc3ccc(-c4ccccn4)s3)n1)CCNCC2`: 32.2%; for `COc1cc(-c2nccn2C(C)CCn2cccn2)cc2c1OCO2` (centres undefined): 51.3%.
The figure for `COC(=O)C(NC(=O)c1cc(C)ccc1C)c1cccnc1` (centres undefined) is 32.2%.
Take `CNC(=O)c1nnc2ccc(N3CCOCC3)cc2n1`: the INHIBITION is recorded as -12.2%.
The figure for `CCN1CCn2c(-c3cccc(F)c3)cnc2C12CCN(C(C)=O)CC2` is 85.2%; for `COC(=O)CNC(=O)c1sccc1N(C)S(=O)(=O)c1ccc(Cl)cc1` it is 20.1%.
The figure for `Cc1c(CNC(=O)c2cn(CCC3CCCCN3)nn2)cnn1C` (centres undefined) is -70.7%; for `CCC(CC)n1nc(C)cc1NC(=O)C1CCCO1` (centres undefined) it is -56.4%; for `CN(C(=O)CSc1ncc[nH]1)c1ccccc1` it is 49.6%.
The figure for `O=C(NCCc1cccs1)N1CCCC2(CCC(=O)N(C3CC3)C2)C1` (centres undefined) is 9.87%; for `Cc1cccc(OC2CCN(Cc3ncc[nH]3)CC2)c1` it is 53.2%; for `Nc1cc(C(=O)NCC2CCN(CCc3ccccc3)C2)ccn1` (centres undefined) it is 37.2%.
Regarding `CN(C)C[C@@H]1CCC[C@@H]2CN(c3nccc(C(F)(F)F)n3)C[C@@H]21`, the INHIBITION came to -3.58%.
The same measure for `COCCO[C@@H]1CCN(C(=O)c2ccc[nH]2)[C@H]1Cc1cnn(C)c1`: 33.4%.
The same measure for `Cc1nn(C(C)C)c(C)c1NC(=O)c1ccncc1`: 26.8%; for `Cc1nccc([C@@H]2C[C@@H]3CCN(Cc4cccs4)C[C@H]3O2)n1`: -32.6%.
The same measure for `Cc1ccc(C(=O)N2CCCN(Cc3cscn3)CC2)o1`: 7.67%.
For the compound `O=C(CN1CCC(c2ccccc2)C1)NC(=O)NCC(F)(F)F` (centres undefined), the INHIBITION was determined as 36.65%.
The same measure for `O=C(CN(C1=NCCCC1)c1ccccc1)c1ccc(OC(F)F)cc1`: 30.8%; for `Cc1n[nH]c(C)c1-c1nccnc1CC1CCN(S(C)(=O)=O)C1` (centres undefined): -3.31%; for `COCCC(=O)Nc1ccnn1-c1ccccc1`: 67.1%.
Turning to `COc1ccc(C)cc1C(=O)N1CCCC(n2cncn2)C1` (centres undefined), the INHIBITION came out at -16%.
The figure for `Cc1ncccc1NC(=O)[C@H]1C[C@@H]2CCN(Cc3nccs3)C[C@@H]2O1` is 31.8%.
Turning to `CCS(=O)(=O)N1Cc2c(Cn3ccnc3)nn(C(C)C)c2C1`, the INHIBITION is 65.1%.
The figure for `Cc1cnc(C(=O)N2CCC3(CCN(Cc4ccccn4)C3=O)C2)cn1` (centres undefined) is -39.2%.
Consider `CC1CN(c2ncnc3c2cnn3C)CCN1c1nccs1` (centres undefined), for which the INHIBITION was found to be 5.91%.
In the case of `Cc1ccc(F)c(S(=O)(=O)NCc2[nH]ncc2Br)c1`, the INHIBITION came out at 52.9%.
The figure for `CN(C)c1nc2c(c(N3CCC4(CC3)CNC(=O)C4)n1)CCCC2` is 84.5%; for `O=C(NC1CC1)C(c1ccccc1)N1CCN(Cc2ccc(Cl)s2)CC1` (centres undefined) it is -65%; for `Cc1cc(CN2CC[C@H]3C[C@H](C(=O)Nc4cccnc4C)O[C@@H]3C2)no1` it is 48.6%.
The figure for `Cc1ncc(-c2ccncc2)c(C2CCN(C(=O)c3ccco3)CC2)n1` is -21%; for `CC(=O)NC1CCCN(C(=O)NCCOc2ccc3c(c2)OCO3)C1` (centres undefined) it is 15.6%; for `CC(C)n1c(=O)[nH]c2cn(-c3ccc(Cl)cc3)c(=O)n21` it is -10.1%.
The same measure for `COc1cc(NCC(c2ccccn2)N(C)C)ncn1` (centres undefined): 53.6%; for `CCc1nc(C2CCCN2CC(=O)N2CCc3ccccc32)no1` (centres undefined): 23.5%.
On to `Cc1cc(N(C)C)nc(N2CCN(Cc3nccn3C)CC2)n1`, for which the INHIBITION is on record as -87%.
The same measure for `CS(=O)(=O)NCCN1CCCC1c1ccc(Cl)cc1` (centres undefined): 50.3%; for `CC(=O)N1[C@H](Cn2cncn2)C[C@@H]2CN(Cc3cccnc3)CC[C@@H]21`: 35.4%; for `COc1ccnc(N2CCN(Cc3ncc(C(C)(C)C)o3)CC2)n1`: 9.76%.
The same measure for `COc1ncnc2c1CCN(Cc1cccs1)CC2`: -0.804%; for `CCc1ccc(S(=O)(=O)NCCC(O)c2ccoc2)s1` (centres undefined): 15.4%; for `CC(C)(C)c1cc(=O)n2c(n1)SCC(C(=O)NCc1ccco1)C2` (centres undefined): 46.1%.
`Cc1nccn1CCCC(=O)N1CCCN(c2cccnn2)CC1`: the INHIBITION was determined as 10%.
`Oc1cc(CN2CCCCC2c2cccnc2)nc2c(F)cccc12` (centres undefined): the INHIBITION is recorded as 54.4%.
The figure for `Cc1nc(CN2CCCC23CCN(c2nc4ccccc4s2)CC3)co1` is 14.1%.
The figure for `Cn1ccnc1Sc1ncc(C(=O)N2CCCCC2)cc1Cl` is 27.6%.
The same measure for `COc1ccc(C(=O)N2Cc3c(Cn4ccnc4)nn(C)c3C2)cc1`: 32.4%; for `Cc1csc(CCNC(=O)C2CCOC2)n1` (centres undefined): 8.08%.
Regarding `NC(=O)CN1CCN(CC2CC2)c2ccccc21`, the INHIBITION was 58.7%.
The same measure for `CCC(C)CN1CCC(n2cc(C3CCCC3)nn2)CC1` (centres undefined): 16.9%; for `c1cc(CN2CCOCC3(CCN(CC4CCOCC4)CC3)C2)ccn1`: 39.2%; for `CC(=O)N[C@@H]1CN(C2CCN(c3ccccc3F)CC2)C[C@H]1C(C)C`: 14.8%.
